G9a inh: blocks human histone lysine methyltransferase G9a | G9a H3K9 monomethylation, AlphaScreen, 2 h | Potency, µM (top dose mostly 102 µM), most hits filed as inhibitors | 350,000 compounds, 8.8% hits; note: nearly all actives have a fitted effect of over 75% in size
Target sequence (Q96KQ7 913-1193 limits assumed): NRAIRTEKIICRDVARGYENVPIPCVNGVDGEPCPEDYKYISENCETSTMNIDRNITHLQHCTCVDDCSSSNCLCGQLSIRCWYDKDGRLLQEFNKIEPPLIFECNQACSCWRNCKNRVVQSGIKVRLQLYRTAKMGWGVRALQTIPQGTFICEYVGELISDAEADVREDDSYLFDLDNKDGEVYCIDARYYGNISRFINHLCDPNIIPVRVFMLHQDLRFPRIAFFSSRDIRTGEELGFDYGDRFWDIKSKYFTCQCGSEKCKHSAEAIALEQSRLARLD
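G9a (20 nM) was preincubated 15 min with compound, then reacted 2 h at room temperature with 500 nM biotin-H3K9 peptide and 20 µM SAM. Monomethyl-H3K9 detected by AlphaScreen using anti-H3K9me1 antibody.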
FBPA coupling cs: coupling enzyme interference in Giardia aldolase counter-screen; coupling enzyme system counterscreen, AmpLite Red fluorescence; activity change, negative = inhibition, % at 58.2 µM, hits read low; 290,000 compounds, 0.67% hits; in the data active = activity change below about -30%
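First, compound is pin-transferred into glyceraldehyde-3-phosphate coupling-enzyme reagent at 57.5 uM final and held 10 min at RT. Next, substrate, coupling system and AmpLite Red are added. After 20 min RT, fluorescence (525/598 nm) is read.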
Sfp PPTase inh: inhibitors of Bacillus subtilis Sfp phosphopantetheinyl transferase; Q9F4F7; Biochemical Sfp PPTase activity, qHTS; Potency, µM, hits mostly inhibitors; 310,000 compounds, 3.5% hits; AID 1490;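 note: the enzyme is Sfp with the accession as filed and its product quenches rhodamine fluorescence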
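Reaction rates are the 30-min fluorescence difference (ex 525, em 598 nm) in wells containing 15 nM Sfp, 5 uM rhodamine-CoA and 12.5 uM BHQ-2-YbbR at pH 7.6 with 10 mM MgCl2.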
Tau FP inhib: tau fibrillization inhibition (FP); P10636; K18 P301L tau heparin fibrillization, Alexa594 FP, 6 h; Potency, µM (titrated, usually from 57.7 µM), most hits filed as inhibitors; 280,000 compounds, 0.39% hits; AID 1468; note: nearly all actives have a fitted effect of over 55% in size
Target sequence (P10636 561-689 P618L limits assumed): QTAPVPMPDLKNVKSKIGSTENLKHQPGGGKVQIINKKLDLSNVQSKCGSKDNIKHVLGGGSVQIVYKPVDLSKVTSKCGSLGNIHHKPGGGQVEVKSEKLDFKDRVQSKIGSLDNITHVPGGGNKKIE
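Heparin (20 uM) drove fibril formation of recombinant tau K18 P301L, 15 uM unlabeled with 0.24 uM Alexa 594 label, for 6 hr at 37 C in 100 mM sodium acetate pH 7. Fluorescence polarization (555/632 nm) read 1 hr after 30 uM ThT.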
Tau ThT inhib: tau fibrillization inhibition (ThT binding). P10636. recombinant tau K18 P301L, heparin-induced fibrillization, ThT fluorescence. Potency, µM (doses to about 57.4 µM), actives largely listed as inhibitors. 270,000 compounds, 2.1% hits; note: nearly all actives have a fitted effect of over 55% in size
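K18 P301L tau (15 uM + 0.24 uM Alexa 594-tagged), heparin 20 uM, NaOAc pH 7, 6 h 37 C; ThT 30 uM, 1 h RT, ex 450/em 510 nm.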
Tau fluor cs: counter-screen for tau fibril formation inhibitors; Potency, µM (series often up to 57.7 µM); 280,000 compounds, 0.93% hits; tau K18 P301L (four-repeat tau fragment) Alexa594 fluorescence, heparin fibrillization; note: nearly all actives have a fitted effect of over 55% in size
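Human K18 P301L tau (15 uM unlabeled plus 0.24 uM Alexa 594-labeled, final) in 100 mM sodium acetate pH 7 was mixed with compound and 20 uM heparin and incubated 6 hr at 37 C.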
Hits are given with their value; n = inactive; u = inconclusive; x = no result given; [ ] = dose if it differs, or a comment. In the library only some 11% were active in any assay of this set; here they are far more common. Unless noted, calls come from the whole dose curve; as a rule, active = well fitted curve in the direction sought with a large enough effect; inconclusive = small, poorly fitted or top-dose-only effect, or another doubt; inactive = no such curve, though single readings can be large; an effect the other way counts as inactive or inconclusive.

SMILES	G9a inh	FBPA coupling cs	Sfp PPTase inh	Tau FP inhib	Tau ThT inhib	Tau fluor cs
CC1=CC(=C(C#N)c2nc3ccccc3s2)C=C(C)N1CC1CCCO1 (centres undefined)	n	n	n	u	u	7.9µM[quencher]
Oc1ccc(/C=N/n2c(C3CCCCC3)n[nH]c2=S)c(O)c1	1.6µM	n	0.18µM	x	x	x
O=C1CCC/C(=N/Nc2ccc(Cl)cc2)C1	4.47µM	-34.5	20µM	u	25.1µM	u
C=CCN1C(c2ccc(OCC)cc2)=CS/C1=C(\C#N)c1nnc2n1CCCCC2	3.5µM	n	u	n	n	n
Cc1c(C(=O)NCc2cccnc2)sc2nc(-c3ccccc3)cn12	n	n	n	x	x	x
Cc1nn(-c2ccccn2)c2c1C(c1ccccc1Cl)C1=C(N2)c2ccccc2C1=O (centres undefined)	25µM	n	n	n	u	n
Cc1ccc(-n2cc[nH]c2=S)cc1C	u	n	79µM	n	n	n
O=c1cc(/N=C/c2coc3cc(Br)ccc3c2=O)[nH]c(=S)[nH]1	n	n	n	n	u	n
CCOc1ccc(NC(=S)N(CCc2c(C)[nH]c3ccc(C)cc23)Cc2ccco2)cc1	70.8µM	n	n	n	u	u
CC(=O)N1/C(=C/c2ccc(N(C)C)cc2)C(=O)c2ccccc21	11µM	n	n	n	10µM	10µM[quencher]
Cc1cc(C)n(C(=O)c2cc([N+](=O)[O-])cc([N+](=O)[O-])c2)n1	70.8µM	n	n	x	x	x
CC(=O)/C=C(\C)N=Nc1c(O)[nH]c2ccccc12	n	n	n	n	7.9µM	n
COc1ccccc1CCC(=O)Oc1ccc(C#N)cc1OC	25.1µM	x	n	x	x	x
CC1(C(=O)c2ccccc2)C2c3c(ccc4ccccc34)OC(=O)C21C(=O)N1CCOCC1 (centres undefined)	79.4µM	n	n	n	n	n
COc1ccc(C(C[N+](=O)[O-])c2c(C)cc3ccccn23)cc1 (centres undefined)	35.5µM	n	n	n	u	n
Cc1ccccc1OCC(=O)NNC(=O)c1cc(S(=O)(=O)N2CCOCC2)ccc1N1CCCC1	n	x	x	x	x	x
CNC(=S)N1N=C(c2ccc(C)cc2)CC1c1ccc(N(C)C)cc1 (centres undefined)	14µM	n	u	n	n	n
O=C(CCNc1ccc(Cc2ccncc2)cc1)c1ccc([N+](=O)[O-])cc1	n	n	n	n	10µM	7.9µM[quencher]
Cc1ccc(CC(=O)NCc2ccc3c(c2)OCO3)cc1	n	n	n	n	n	n
COc1ccc(C(=O)NCC(=O)N/N=C/c2ccco2)cc1OC	70.8µM	n	n	x	x	x
O=C(c1ccc(F)cc1)N1CCCCC(Sc2nnc3ccccn23)C1=O (centres undefined)	n	n	n	n	n	n
O=C(CNc1ccc2ccccc2c1)N/N=C/c1ccc([N+](=O)[O-])o1	2.5µM	n	n	n	u	14µM[quencher]
COC(=O)c1cc2c(C(F)(F)F)nn(C)c2s1	n	n	n	n	n	n
CCOC(=O)c1ccc(CSc2nnc(C)n2N)o1	n	n	n	n	n	n
CC(C)(C)c1ccc(CSc2ccc(S(=O)(=O)N3CCOCC3)cn2)cc1	n[12.7 µM]	x	x	x	x	x
SMILES	G9a inh	FBPA coupling cs	Sfp PPTase inh	Tau FP inhib	Tau ThT inhib	Tau fluor cs
COc1ccc(Cl)cc1NC(=O)CN(C)C(=O)c1cc2ccccc2cc1O	50.1µM	x	x	x	x	x
Cc1cc(Nc2cccc(C)c2C)n2cnnc2n1	u	x	x	n	n	n
CCC(Oc1ccccc1-c1nnc(-c2ccccc2)o1)C(=O)Nc1ccc(C(C)=O)cc1 (centres undefined)	n	x	x	n	n	n
CCOc1ccc(CCNC(=O)C(C)N2C(=O)CC(C)(C)Sc3ccccc32)cc1 (centres undefined)	n	n	n	x	x	x
Cc1cc(/C=C\c2ccc3cc(N(C)C)ccc3[n+]2C)c(C)n1-c1ccccc1	13µM	n	u	x	x	x
COc1ccccc1NC(=O)Cn1c(=O)n(Cc2ccccc2)c(=O)c2ccccc21	n	x	x	u	n	n
COc1ccc(-c2cc(C(F)(F)F)c(C#N)c(SCC(=O)Nc3cccc(C)c3)n2)cc1	n	x	x	u	n	n
COc1cc(NC(=S)NCc2cccnc2)cc(OC)c1OC	n	n	u	n	n	n

Bioassay records: PubChem BioAssay, National Center for Advancing Translational Sciences (NCATS)
